# Source: publication PMC5540273 (PLoS ONE, 2017)
# Where two headings read alike, the source gives them in different places.
# Columns and labels:
# FLT3 = conditions: concentration: 1 μM, replicates: in singlicate; n = 1
# FLT4 = conditions: concentration: 1 μM, replicates: in singlicate; n = 1
# FRK = conditions: concentration: 1 μM, replicates: in singlicate; n = 1
# FYN = conditions: concentration: 1 μM, replicates: in singlicate; n = 1
# GAK = conditions: concentration: 1 μM, replicates: in singlicate; n = 1
# GCN2(Kin.Dom.2,S808G) = test system: T1, GCN2(Kin.Dom.2,S808G); conditions: concentration: 1 μM, replicates: in singlicate; n = 1
# T1 construct: gene EIF2AK4
# GRK1 = conditions: concentration: 1 μM, replicates: in singlicate; n = 1
# GRK2 = test system: T2, GRK2; conditions: concentration: 1 μM, replicates: in singlicate; n = 1
# T2 construct: gene ADRBK1
# GRK3 = test system: T3, GRK3; conditions: concentration: 1 μM, replicates: in singlicate; n = 1
# T3 construct: gene ADRBK2
# GRK4 = conditions: concentration: 1 μM, replicates: in singlicate; n = 1
# GRK7 = conditions: concentration: 1 μM, replicates: in singlicate; n = 1
# GSK3A = conditions: concentration: 1 μM, replicates: in singlicate; n = 1
# GSK3B = conditions: n = 1
# HASPIN = test system: T4, HASPIN; conditions: concentration: 1 μM, replicates: in singlicate; n = 1
# T4 construct: gene GSG2
# HCK = conditions: concentration: 1 μM, replicates: in singlicate; n = 1
# HIPK1 = conditions: concentration: 1 μM, replicates: in singlicate; n = 1
# HIPK2 = conditions: concentration: 1 μM, replicates: in singlicate; n = 1
# HIPK3 = conditions: concentration: 1 μM, replicates: in singlicate; n = 1
# HIPK4 = conditions: concentration: 1 μM, replicates: in singlicate; n = 1
# HPK1 = conditions: concentration: 1 μM, replicates: in singlicate; n = 1
# [1] = concentration: 1 μM, replicates: in singlicate
# 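Further: KINOMEscan kinase panel screen.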
smiles,measurement,setting,value
Cc1nnc(-c2ccc3occ(-c4ccc(S(C)=O)cc4)c3c2)[nH]1 (stereo not shown),%Inh,FLT3,33%
same,%Inh,FLT4,18%
same,%Inh,FRK,1%
same,%Inh,FYN,0%
same,%Inh,GAK,24%
same,%Inh,"GCN2(Kin.Dom.2,S808G)",0%
same,%Inh,GRK1,20%
same,%Inh,GRK2,0%
same,%Inh,GRK3,40%
same,%Inh,GRK4,11%
same,%Inh,GRK7,6%
same,%Inh,GSK3A,86%
same,%Inh,GSK3B; [1],75%
same,%Inh,HASPIN,25%
same,%Inh,HCK,0%
same,%Inh,HIPK1,69%
same,%Inh,HIPK2,84%
same,%Inh,HIPK3,81%
same,%Inh,HIPK4,36%
same,%Inh,HPK1,0%
Cn1ccc2ncnc(Oc3cccc(C(=O)Nc4ccccc4)c3)c21,%Inh,FLT3,17%
same,%Inh,FLT4,0%
same,%Inh,FRK,27%
same,%Inh,FYN,8%
same,%Inh,GAK,0%
same,%Inh,"GCN2(Kin.Dom.2,S808G)",14%
same,%Inh,GRK1,0%
same,%Inh,GRK2,0%
same,%Inh,GRK3,8%
same,%Inh,GRK4,3%
same,%Inh,GRK7,21%
same,%Inh,GSK3A,24%
same,%Inh,GSK3B; [1],2%
same,%Inh,HASPIN,37%
same,%Inh,HCK,8%
same,%Inh,HIPK1,0%
same,%Inh,HIPK2,30%
same,%Inh,HIPK3,5%
same,%Inh,HIPK4,0%
same,%Inh,HPK1,2%
COc1ccccc1-c1ccc2c(NC(=O)C3CC3)n[nH]c2n1 [SB-711239],%Inh,FLT3,5%
same,%Inh,FLT4,0%
same,%Inh,FRK,0%
same,%Inh,FYN,5%
same,%Inh,GAK,14%
same,%Inh,"GCN2(Kin.Dom.2,S808G)",10%
same,%Inh,GRK1,13%
same,%Inh,GRK2,0%
same,%Inh,GRK3,0%
same,%Inh,GRK4,28%
same,%Inh,GRK7,0%
same,%Inh,GSK3A,6%
same,%Inh,GSK3B; 1 µM,0%
same,%Inh,HASPIN,41%
same,%Inh,HCK,0%
same,%Inh,HIPK1,0%
same,%Inh,HIPK2,0%
same,%Inh,HIPK3,1%
same,%Inh,HIPK4,0%
same,%Inh,HPK1,41%
Cl.Oc1ccc(-c2nc(-c3ccccc3)[nH]c2-c2ccncc2)cc1 [SB-428218],%Inh,FLT3,0%
same,%Inh,FLT4,0%
same,%Inh,FRK,37%
same,%Inh,FYN,23%
same,%Inh,GAK,36%
same,%Inh,"GCN2(Kin.Dom.2,S808G)",8%
same,%Inh,GRK1,57%
same,%Inh,GRK2,0%
same,%Inh,GRK3,75%
same,%Inh,GRK4,0%
same,%Inh,GRK7,0%
same,%Inh,GSK3A,11%
same,%Inh,GSK3B; [1],0%
same,%Inh,HASPIN,15%
same,%Inh,HCK,0%
same,%Inh,HIPK1,5%
same,%Inh,HIPK2,16%
same,%Inh,HIPK3,1%
same,%Inh,HIPK4,0%
same,%Inh,HPK1,38%
COc1cc2ncnc(Nc3ccc4nc(-c5ccccc5)[nH]c4c3)c2cc1OC.Cl [GW282450],%Inh,FLT3,0%
same,%Inh,FLT4,0%
same,%Inh,FRK,0%
same,%Inh,FYN,34%
same,%Inh,GAK,68%
same,%Inh,"GCN2(Kin.Dom.2,S808G)",0%
same,%Inh,GRK1,0%
same,%Inh,GRK2,0%
same,%Inh,GRK3,14%
same,%Inh,GRK4,11%
same,%Inh,GRK7,0%
same,%Inh,GSK3A,0%
same,%Inh,GSK3B; [1],22%
same,%Inh,HASPIN,0%
same,%Inh,HCK,0%
same,%Inh,HIPK1,6%
same,%Inh,HIPK2,0%
same,%Inh,HIPK3,32%
same,%Inh,HIPK4,35%
same,%Inh,HPK1,1%
